# BH1578 lux ind: induces V. cholerae light production without autoinducers | V. cholerae BH1578 lux reporter, luminescence, 6 h | activation, % at 18.7 µM | 350,000 compounds, 0.16% hits | AID 588436; in the data active = activation mostly above about 9.7%, no sharp cut-off
# CCHFV vOTU inh: CCHFV vOTU protease inhibition; Pep-AMC fluorescence; inhibition, % at 11.5 µM; 370,000 compounds, 0.55% hits; AID 651958; in the data active = inhibition above about 30%; note: 0% = vehicle wells with enzyme and 100% = no enzyme wells
# DUSP3 inh: DUSP3 (human) phosphatase inhibition; P51452; recombinant VHR phosphatase, pNPP absorbance; inhibition, % at 13.3 µM; 290,000 compounds, 0.52% hits; in the data active = inhibition above about 50%
# TcdB inh: inhibitors of Clostridioides difficile toxin B glycohydrolase | TcdB glycohydrolase enzymatic assay, plate reader | inhibition, % at 9.99 µM | 350,000 compounds, 0.24% hits | AID 652162; in the data active = inhibition above about 10%
# Target sequence (P18177 whole entry, looked up): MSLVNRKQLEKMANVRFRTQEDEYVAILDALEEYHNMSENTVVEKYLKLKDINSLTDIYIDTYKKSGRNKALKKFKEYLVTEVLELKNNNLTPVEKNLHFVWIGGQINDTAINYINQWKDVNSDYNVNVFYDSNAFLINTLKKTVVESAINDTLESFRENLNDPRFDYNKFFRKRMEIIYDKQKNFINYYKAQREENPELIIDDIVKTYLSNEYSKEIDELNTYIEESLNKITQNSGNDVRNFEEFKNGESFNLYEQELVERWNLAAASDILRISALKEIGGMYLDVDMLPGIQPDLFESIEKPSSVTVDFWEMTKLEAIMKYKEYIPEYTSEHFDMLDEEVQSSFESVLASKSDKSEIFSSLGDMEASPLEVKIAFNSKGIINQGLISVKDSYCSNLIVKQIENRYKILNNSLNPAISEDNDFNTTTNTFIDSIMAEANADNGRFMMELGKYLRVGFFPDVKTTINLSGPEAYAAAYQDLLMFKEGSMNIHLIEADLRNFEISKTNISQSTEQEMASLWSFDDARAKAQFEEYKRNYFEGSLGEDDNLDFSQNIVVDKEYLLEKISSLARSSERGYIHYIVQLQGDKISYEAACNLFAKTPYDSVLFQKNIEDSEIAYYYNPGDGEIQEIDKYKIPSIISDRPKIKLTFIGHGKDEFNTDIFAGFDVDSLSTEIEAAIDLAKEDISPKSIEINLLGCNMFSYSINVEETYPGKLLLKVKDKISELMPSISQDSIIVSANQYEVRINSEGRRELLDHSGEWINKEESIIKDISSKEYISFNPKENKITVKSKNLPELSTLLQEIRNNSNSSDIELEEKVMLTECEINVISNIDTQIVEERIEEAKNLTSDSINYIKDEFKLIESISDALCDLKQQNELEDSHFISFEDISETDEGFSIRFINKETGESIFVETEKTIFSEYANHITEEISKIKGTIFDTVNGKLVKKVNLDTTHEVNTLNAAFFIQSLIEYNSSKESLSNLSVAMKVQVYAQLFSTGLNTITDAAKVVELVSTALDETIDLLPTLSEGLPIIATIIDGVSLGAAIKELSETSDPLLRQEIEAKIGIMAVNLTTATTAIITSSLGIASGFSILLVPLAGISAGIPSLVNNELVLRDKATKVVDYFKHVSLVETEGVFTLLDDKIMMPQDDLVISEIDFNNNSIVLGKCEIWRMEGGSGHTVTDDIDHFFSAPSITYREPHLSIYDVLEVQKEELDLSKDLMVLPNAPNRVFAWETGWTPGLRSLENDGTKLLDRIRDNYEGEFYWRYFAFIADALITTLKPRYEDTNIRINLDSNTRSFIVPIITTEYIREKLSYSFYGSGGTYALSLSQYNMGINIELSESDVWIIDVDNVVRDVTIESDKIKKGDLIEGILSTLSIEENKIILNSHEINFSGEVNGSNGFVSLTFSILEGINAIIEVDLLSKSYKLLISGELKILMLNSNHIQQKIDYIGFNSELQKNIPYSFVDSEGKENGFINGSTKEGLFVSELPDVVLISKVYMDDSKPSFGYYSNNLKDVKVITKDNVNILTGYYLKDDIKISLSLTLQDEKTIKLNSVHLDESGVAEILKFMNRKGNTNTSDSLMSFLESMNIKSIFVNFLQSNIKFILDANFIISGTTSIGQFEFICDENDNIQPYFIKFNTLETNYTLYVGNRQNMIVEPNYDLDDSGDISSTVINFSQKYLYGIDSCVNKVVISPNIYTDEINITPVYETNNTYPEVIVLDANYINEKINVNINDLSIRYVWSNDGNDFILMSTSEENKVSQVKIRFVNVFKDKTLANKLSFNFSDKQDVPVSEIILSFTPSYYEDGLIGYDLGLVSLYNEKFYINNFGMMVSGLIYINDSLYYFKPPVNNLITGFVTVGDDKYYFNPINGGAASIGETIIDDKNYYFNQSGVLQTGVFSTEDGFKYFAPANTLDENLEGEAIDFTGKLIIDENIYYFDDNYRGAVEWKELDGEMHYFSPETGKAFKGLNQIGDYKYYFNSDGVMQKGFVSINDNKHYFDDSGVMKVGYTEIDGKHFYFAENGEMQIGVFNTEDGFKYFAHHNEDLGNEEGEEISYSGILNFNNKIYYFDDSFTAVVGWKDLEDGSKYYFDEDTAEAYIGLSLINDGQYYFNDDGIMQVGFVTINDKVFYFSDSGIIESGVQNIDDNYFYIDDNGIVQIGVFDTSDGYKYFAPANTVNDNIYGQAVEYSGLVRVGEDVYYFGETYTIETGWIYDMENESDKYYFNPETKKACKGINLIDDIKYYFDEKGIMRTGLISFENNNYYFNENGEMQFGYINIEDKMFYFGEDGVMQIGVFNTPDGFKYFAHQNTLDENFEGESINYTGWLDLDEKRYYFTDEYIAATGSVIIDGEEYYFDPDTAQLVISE
# SARS 3CLpro inh: SARS-CoV 3CLpro protease inhibition; inhibition, % at 6 µM; P0C6X7; AID 1706; recombinant SARS-CoV 3CLpro, quenched FRET peptide cleavage; 290,000 compounds, 0.14% hits; in the data active = inhibition above about 12%
# PriA SSB inh: inhibitors of Klebsiella pneumoniae PriA binding to SSB C-terminal tail; AID 1272365; inhibition, % at 33 µM; AlphaScreen SSBct-PriA binding, biotinylated peptide; 430,000 compounds, 0.6% hits; in the data active = inhibition mostly above about 37%, no sharp cut-off; inactive = mostly below about 20%;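 note: plate controls were negative control peptide for no effect and reference peptide for full effect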
# Numbers without * were called inactive; i = inactive; nt = not tested or not shown; + = active, no number. In the library only some 1.3% were active in any assay of this set; here they are far more common.
SMILES,BH1578 lux ind,CCHFV vOTU inh,DUSP3 inh,TcdB inh,SARS 3CLpro inh,PriA SSB inh
CCOC(=O)c1c(S(=O)(=O)N(C)Cc2ccccc2)c(C)n(C)c1C,-0.2,-3.3,57.7*,0.8,-6.4,-6.2
COc1ccccc1/C=C(/CC(=O)NCc1ccccc1)c1nc2ccccc2s1,i,6.9,53.8*,nt,4.5,-44.4
CCCCOc1ccc(C(=O)NCCc2csc(C)n2)cc1,nt,nt,nt,nt,nt,-1.0
O=C(Cc1ccc2c(c1)OCO2)N1CCCC[C@H](c2ccc(F)cc2)C1,nt,nt,nt,nt,nt,-5.0
COc1ccc(N2CCN(CCNC(=O)COc3ccc(Cl)cc3)CC2)cc1,nt,nt,nt,nt,nt,-13.0
COc1cc(/C=N/n2c(-c3cc(C)[nH]n3)n[nH]c2=S)ccc1O,i,3.3,29.0,19.3*,-2.4,nt
CCNC(=O)Cc1csc(NC(=O)c2ccccc2)n1,nt,nt,nt,nt,nt,20.0
O=C(NCCn1ccnc1C1CC1)Nc1cccs1,nt,nt,nt,nt,nt,6.0
O=C(NCC1COC2(CCCCC2)O1)c1ccc(F)c(F)c1 (stereo unspecified),nt,nt,nt,nt,nt,2.0
O=C(NCCc1ccccc1)c1ccc(CS(=O)(=O)Cc2ccc(F)cc2)o1,-0.3,3.9,12.3,1.4,0.3,-12.7
O=C(Nc1ccccc1F)c1cc(C2CCN(C(=O)c3c[nH]c(=O)c(Cl)c3)CC2)[nH]n1,nt,nt,nt,nt,nt,98.0*
Cc1cc(C)c2c(c1)-c1cc(C)nn1C(c1ccc3c(c1)OCO3)N2 (stereo unspecified),i,-9.5,55.6*,nt,2.3,-21.5
Fc1ccc(N2CCN(C3=Nc4cccc5cccc3c45)CC2)cc1,i,3.1,14.5,1.2,-1.8,43.6*
C=CCOc1nc2c(c(=O)n(C)c(=O)n2C)n1Cc1ccc(Cl)cc1,-0.4,-23.9,55.4*,nt,-5.0,-10.5
Cc1onc(-c2ccccc2)c1C(=O)N(Cc1ccco1)Cc1cccs1,1.5,9.1,1.2,16.2*,-1.3,-15.3
O=C(NC(=S)N1CCN(c2ccc([N+](=O)[O-])cc2)CC1)c1ccco1,i,-12.2,53.0*,0.8,1.5,-5.6
CC(NC(=O)C(=O)NCC1CCN(c2nccnc2C#N)CC1)c1ccccc1 (stereo unspecified),nt,nt,nt,nt,nt,-13.0
COc1ccc(NC(=S)Nc2ncccc2C)c(OC)c1,-1.6,-11.1,20.0,2.0,-2.5,45.8*
O=C1c2ccccc2C(=O)N1CCCCN(C(=O)c1ccc([N+](=O)[O-])o1)c1ccc(Cl)cc1,nt,nt,nt,nt,nt,40.0*
Cc1cc(-c2csc(NC(=O)c3ccc(=O)[nH]c3)n2)c(C)n1Cc1ccco1,i,-11.2,111.6*,-0.4,2.8,24.8
O=C(C[C@@H]1CC[C@@H]2[C@H](COC[C@@H](O)CN2C(=O)Nc2ccc(Cl)c(Cl)c2)O1)NCc1ccncc1,nt,nt,nt,10.7*,nt,nt
CC(C)(C)c1csc(NC(=O)c2ccc(N3CCOCC3)c([N+](=O)[O-])c2)n1,nt,nt,nt,nt,nt,39.0*
O=S(=O)(NCc1cncc(-c2cccs2)c1)c1ccc2c(c1)CCO2,nt,nt,nt,nt,nt,3.0
CCN(CC)C(=O)c1ccc2c(c1)C1C(Cl)C(Sc3ccccc3[N+](=O)[O-])CC1C(C(=O)O)N2 (stereo unspecified),-0.1,nt,-0.9,nt,-12.5,63.6*
Cn1nc([N+](=O)[O-])c(C(C#N)c2nc3ccccc3s2)c(Cl)c1=O (stereo unspecified),nt,nt,nt,nt,nt,91.5*
SMILES,BH1578 lux ind,CCHFV vOTU inh,DUSP3 inh,TcdB inh,SARS 3CLpro inh,PriA SSB inh
CC(C)(C)C(=O)N1CCc2ccc(NS(=O)(=O)Cc3ccccc3)cc21,nt,nt,nt,nt,nt,-13.0
CC1(S(=O)(=O)O)CC(=O)c2ccccc2C1=O (stereo unspecified),0.4,19.3,13.4,-1.8,0.2,82.9*
CN(C(=O)c1ccno1)c1nnc(-c2ccccn2)s1,4.8,-92.1,nt,nt,-8.5,41.5*
O=S(=O)(CCC(F)(F)F)NCc1cncc(-c2cccs2)c1,nt,nt,nt,nt,nt,-7.0
COc1cccc(NC(=S)C(=C([O-])c2ccc(C)c([N+](=O)[O-])c2)[n+]2ccccc2)c1,nt,nt,nt,nt,nt,26.1
CCCN1CCCc2cc(CCNC(=O)c3ccccc3)ccc21,nt,nt,nt,nt,nt,56.5
COc1ccc(NC(=O)CN2CCN(CC(=O)Nc3ccccc3Cl)CC2)cc1Cl,-2.2,6.2,50.8*,nt,0.1,-14.1
O=C(CSCc1ccc(Br)cc1)N/N=C/c1ccc(Sc2cccc3cccnc23)o1,nt,nt,nt,nt,nt,+
CN(C)S(=O)(=O)c1cccc(NC(=O)COC(=O)c2cc3ccccc3oc2=O)c1,2.2,-8.4,8.5,-0.1,-4.7,-8.0
O=C(CCc1ccc(Oc2cc([N+](=O)[O-])cc([N+](=O)[O-])c2)cc1)N1CCCCC1,-1.7,8.0,-3.7,nt,3.6,44.9*
Cc1cccc(CN(C)CCc2ccccn2)c1,i,0.3,16.5,nt,0.1,-1.6
O=C(/C=C/c1ccccc1C(=O)O)c1ccc(F)cc1,nt,nt,nt,nt,nt,-5.0
Cc1cccc(CCNc2nc3ccccc3n3nnnc23)c1,i,-12.0,22.8,nt,2.3,-6.2
CCOc1ccc2oc(-c3ccccc3)c(C(=O)Nc3cc(OC)c(OC)cc3C(=O)OC)c2c1,nt,nt,nt,nt,nt,-3.0
COc1ccc(CNC(=O)Nc2cccc(Cl)c2)cc1,0.6,nt,26.4,nt,0.7,-13.1
CC1(C(=O)NS(=O)(=O)c2cccc(C#N)c2)CCN1C(=O)C1CCCCC1 (stereo unspecified),i,1.2,nt,-0.3,nt,nt
FC(F)(F)c1cc(Cl)c2nc(-c3ccccc3)c(Cc3ccsc3)n2c1,nt,-2.6,nt,10.4*,nt,nt
COc1ccc(-c2noc(-c3sccc3S(=O)(=O)N(C)c3ccc(C)c(F)c3)n2)c(OC)c1,nt,nt,nt,nt,nt,-5.0
Cn1nnnc1NCc1cccc(Cl)c1,2.1,-6.1,28.8,0.8,3.8,-7.0
O=C(Cc1cccs1)NCCN1CCN(c2ccccc2)CC1,nt,nt,nt,nt,nt,-11.0
COc1ccc(/C(O)=C2/C(=O)C(=O)N(CCCN(C)C)C2c2cccc(Cl)c2)cc1OC (stereo unspecified),-0.4,34.3*,7.6,nt,5.3,nt
Cc1cccc(CNC(=O)Cn2cnc(-c3noc(-c4cccc(F)c4)n3)c2)c1,nt,nt,nt,nt,nt,3.0
CC(C(N)=O)N1c2cccc3cccc(c23)S1(=O)=O (stereo unspecified),-1.1,-12.2,16.9,-0.3,-0.8,-15.1
O=c1[nH]c(/C=C\c2ccc(O)cc2)nc(O)c1[N+](=O)[O-],-0.6,6.7,8.1,16.1*,4.6,2.9
CCC(C(=O)Nc1ccc2[nH]ncc2c1)c1ccccc1 (stereo unspecified),0.8,-14.3,57.0*,1.5,-5.2,4.5
SMILES,BH1578 lux ind,CCHFV vOTU inh,DUSP3 inh,TcdB inh,SARS 3CLpro inh,PriA SSB inh
Oc1ccc(N2CCN(Cc3ccc(OCCCN4CCCCC4)cc3)CC2)cc1,-0.1,9.8,17.6,0.7,2.5,55.2*
COc1ccc(Cl)cc1NC(=O)CSc1nnc(CNC(=O)c2ccco2)o1,-0.3,3.0,6.2,0.2,2.2,-27.9
CN(C)c1ccc(C=NNc2nncc3ccccc23)cc1,nt,nt,nt,nt,nt,4.9
N#CCC(=O)NN=Cc1c(-c2ccccc2)n(-c2ccccc2)c2ccccc12,nt,nt,nt,nt,nt,4.3
Cc1nn(C2CC(O)C(O)C(CO)O2)c(=O)[nH]c1=O (stereo unspecified),-1.1,-1.0,nt,12.9*,nt,-5.5
O=C(CNC(=O)c1ccco1)Nc1nc(-c2ccccn2)cs1,nt,nt,nt,nt,nt,96.2*
